Assay results from PubChem BioAssay (Tox21).
Results filed as inconclusive are left out. Calls of active or inactive are those of the source. Unless noted, the call rests on the fitted dose curve.

What was measured:
[1] = biological target: Gonadotropin-releasing hormone receptor (Homo sapiens) (UniProt P30968); experiment: Human gonadotropin-releasing hormone receptor (GnRHR) small molecule agonists, calcium flux assay in GnRHR-HEK293 cells (AID 1920063); further: nearly all actives have a fitted effect of over 35% in size
In short: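 GnRHR-HEK293, 1500 cells/well, 18 h 37 C/5% CO2; Ca dye 1 h 37 C; cpd pinned (DMSO), agonist mode; kinetic FL 480/540, 3 min, 1 s reads; 15 conc, n=3.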

[2] = biological target: KiSS-1 receptor (Homo sapiens) (UniProt Q969F8); experiment: Human kisspeptin (KISS1R) small molecule agonists, calcium flux assay in KISS1R-HEK293 cells (AID 1920064; active means well fitted activation curve with a large enough effect in the repeat runs)
In short: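 Stable human KISS1R HEK293 line; 18 h plating, 37 C/5% CO2; calcium dye 1 h 37 C; compound pin transfer; kinetic fluorescence Ex/Em 480/540, 3 min.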

[3] = G protein-coupled receptor (GPCR) small molecule agonists, calcium flux assay: HEK293 wild type cell line counter screen (AID 1920065)
In short: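 Kinetic fluorescence at Ex/Em 480/540, recorded every second over 3 min, served as the read-out after compound addition. Each compound was tested at 15 concentrations in triplicate on cells pre-loaded with calcium dye for 1 h.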

[4] = p53 small molecule agonists, cell-based qHTS assay with human liver microsomes (AID 1963577);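 further: p53 response element beta-lactamase reporter cells with liver microsomes plus NADPH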
In short: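 16 h, 37 C exposure of p53RE-bla cells to compounds with human liver microsomes and NADPH (0.5 mg/mL final each); detection via LiveBLAzer mixture, 2 h dark at room temperature.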

[5] = p53 small molecule agonists, cell-based qHTS assay with human liver microsomes: qHTS cell viability counter screen (AID 1963579); further: nearly all actives have a fitted effect of over 45% in size
In short: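 In this multiplexed counter screen, the reporter plates were subsequently treated with CellTiter-Glo so that cell viability, reflected by luminescence, could be recorded for p53RE-bla cells dosed 16 h with compounds under microsomal activation (HLM and NADPH).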

[6] = p53 small molecule agonists, cell-based qHTS assay with rat liver microsomes: qHTS cell viability counter screen (AID 1963580); further: nearly all actives have a fitted effect of over 45% in size
In short: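 Viability is assessed in parallel with the p53 reporter read: HCT-116 p53RE-bla cells receive compounds plus rat microsomes and NADPH (0.5 mg/mL final apiece), incubate 16 h at 37 C, and then CellTiter-Glo luminescence is recorded.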

[7] = p53 small molecule agonists, cell-based qHTS assay: qHTS cell viability counter screen (AID 1963581); further: nearly all actives have a fitted effect of over 45% in size
In short: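 HCT-116 p53RE-bla cells, 4,000/well, plated 5 h before compound pin transfer; 16 h at 37 C; bla substrate 2 h RT; then CellTiter-Glo, 30 min RT, luminescence.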

[8] = biological target: 5-hydroxytryptamine receptor 2A (Homo sapiens) (UniProt P28223); experiment: 5-hydroxytryptamine receptor 2A (HTR2A) small molecule antagonists, cell-based qHTS assay (AID 1963586); further: nearly all actives have a fitted effect of over 45% in size
In short: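 Antagonist-mode intracellular calcium assay: DOI (4 nM) added after 5 min compound pre-incubation at room temperature to dye-loaded HTR2A-CHO cells. Fluorescence followed for 3 min, sampled every second.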

[9] = biological target: 5-hydroxytryptamine receptor 2A (Homo sapiens) (UniProt P28223); experiment: 5-hydroxytryptamine receptor 2A (HTR2A) small molecule agonists, cell-based qHTS assay (AID 1963587); further: nearly all actives have a fitted effect of over 30% in size
In short: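 CHO cells stably expressing human HTR2A, plated 18 h, loaded with calcium dye 1 h at 37 C. Agonist mode: compounds added and intracellular calcium fluorescence recorded kinetically for 2 min at 1 sec intervals.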

[10] = biological target: Muscarinic acetylcholine receptor M1 (Homo sapiens) (UniProt P11229); experiment: Cholinergic receptor muscarinic 1 (CHRM1) small molecule agonists, cell-based qHTS assay (AID 1963589); further: nearly all actives have a fitted effect of over 35% in size
In short: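 Human M1 in stable CHO line; 18 h plating, 1 h dye load 37 C; cpd added (agonist mode); Ca2+ fluorescence kinetic read, 1 s intervals; 15 conc, 3 runs.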

[11] = biological target: Beta-2 adrenergic receptor (Homo sapiens) (UniProt P07550); experiment: Adrenergic beta2 receptor (ADRB2) small molecule antagonists, cell-based qHTS assay (AID 1963592); further: nearly all actives have a fitted effect of over 50% in size; further: potency means the concentration at half of the fitted maximal effect
In short: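 Cells (CHO, stable ADRB2 overexpression) incubated 18-20hr at 37C; compounds added from DMSO; agonist mix (1nM isoproterenol, 100uM IBMX, 25uM Ro-20-1724) added; 0.5hr RT; d2-cAMP and anti-cAMP-cryptate added; 1hr RT; 665/615 nm read.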

[12] = biological target: D(2) dopamine receptor (Homo sapiens) (UniProt P14416); experiment: Dopamine D2 receptor (DRD2) small molecule agonists, cell-based qHTS assay (AID 1963594); further: nearly all actives have a fitted effect of over 35% in size
In short: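 HEK293 cells stably expressing human DRD2, pre-treated with PDE inhibitor Ro20-1724 (0.1 mM final) and compound 10 min at room temperature, then stimulated with NKH477 (200nM […]) for 30 min. cAMP read by HTRF (665/620 nm).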

[13] = biological target: D(2) dopamine receptor (Homo sapiens) (UniProt P14416); experiment: Dopamine D2 receptor (DRD2) small molecule antagonists, cell-based qHTS assay (AID 1963595; active means well fitted inhibition curve with a large enough effect in the signal ratio in the repeat runs, with a control signal flat; the % refers to the signal ratio)
In short: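 Stable D2 receptor HEK293 line, 24 h after seeding. Compound preincubated 10 min, then quinpirole (12 nM) with forskolin analogue NKH477 (200 nM), 30 min, room temperature. Detection by time-resolved FRET of cAMP.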

[14] = p53 small molecule agonists, cell-based qHTS assay with rat liver microsomes (AID 1963578)
In short: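 With rat liver microsomes and NADPH present (0.5 mg/mL final each), p53RE-bla cells are treated with compound for 16 h at 37 C. LiveBLAzer detection mixture is then applied for 2 h at room temperature in the dark.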

[15] = p53 small molecule agonists, cell-based qHTS assay (AID 1963582; active means well fitted activation curve with a large enough effect in the signal ratio in the repeat runs, not every such curve was filed as active; the % refers to the signal ratio)
In short: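 Reporter line: p53RE-bla. Pre-incubation 5 h, 37 C, 5% CO2; compound (DMSO, pin tool) 16 h, 37 C; B/G FRET substrate 2 h RT; fluorescence intensity read.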

[16] = biological target: Muscarinic acetylcholine receptor M1 (Homo sapiens) (UniProt P11229); experiment: Cholinergic receptor muscarinic 1 (CHRM1) small molecule antagonists, cell-based qHTS assay (AID 1963588); further: nearly all actives have a fitted effect of over 40% in size
In short: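 CHRM1-CHO calcium-flux assay, antagonist mode. Cells were seeded 18 h, dye-loaded 1 h at 37 C and given compound for 5 min at RT, then acetylcholine was added at 50nM. FDSS fluorescence was read 3 min; 15 concentrations, three runs.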

[17] = cAMP Responsive Elements (CRE) small molecule agonists, cell-based qHTS assay (AID 1963590)
In short: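 HEK 293T CRE-bla, 2,000 cells/well, 18 h preincubation 37 C/5% CO2; cpds (DMSO) pinned, 3 h; LiveBLAzer B/G FRET substrate, 2 h RT.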

[18] = cAMP Responsive Elements (CRE) small molecule antagonists, cell-based qHTS assay (AID 1963591; active means well fitted inhibition curve with a large enough effect in the signal ratio in the repeat runs, not every such curve was filed as active; the % refers to the signal ratio)
In short: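 Beta-lactamase reporter read by FRET substrate (LiveBLAzer B/G) after 2 h at room temperature. CRE-bla HEK293T cells had received compound plus 0.25 uM (final) NKH477 for 3 h at 37 °C.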

[19] = biological target: Beta-2 adrenergic receptor (Homo sapiens) (UniProt P07550); experiment: Adrenergic beta2 receptor (ADRB2) small molecule agonists, cell-based qHTS assay (AID 1963593);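 further: CHO cells stably overexpressing human ADRB2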
In short: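 CHO cells stably over-expressing ADRB2 were plated overnight at 37C, then dosed with compounds plus a stimulation mix containing 100uM IBMX and 25uM Ro-20-1724 for 0.5hr at room temperature. cAMP was measured by HTRF competition, 1hr.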

[20] = Nuclear factor erythroid 2-related factor 2/antioxidant responsive element (Nrf2/ARE) small molecule agonists: luciferase reporter gene qHTS assay in human keratinocytes (AID 1919969); further: nearly all actives have a fitted effect of over 35% in size

Measured: Potency

D(2) dopamine receptor (Homo sapiens), sequence (P14416 whole entry, looked up): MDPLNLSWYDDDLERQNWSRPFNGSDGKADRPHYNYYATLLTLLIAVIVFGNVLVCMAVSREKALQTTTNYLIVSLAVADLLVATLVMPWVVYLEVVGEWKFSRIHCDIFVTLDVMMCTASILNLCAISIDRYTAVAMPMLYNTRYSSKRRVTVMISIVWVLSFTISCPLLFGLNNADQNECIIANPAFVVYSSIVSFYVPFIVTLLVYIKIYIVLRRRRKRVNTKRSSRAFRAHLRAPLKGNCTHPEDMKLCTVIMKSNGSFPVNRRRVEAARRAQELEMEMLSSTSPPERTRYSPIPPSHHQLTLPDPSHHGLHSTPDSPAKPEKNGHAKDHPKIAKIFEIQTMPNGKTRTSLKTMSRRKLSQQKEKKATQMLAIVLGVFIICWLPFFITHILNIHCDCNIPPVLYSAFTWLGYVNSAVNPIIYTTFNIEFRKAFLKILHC
KiSS-1 receptor (Homo sapiens), sequence (Q969F8 whole entry, looked up): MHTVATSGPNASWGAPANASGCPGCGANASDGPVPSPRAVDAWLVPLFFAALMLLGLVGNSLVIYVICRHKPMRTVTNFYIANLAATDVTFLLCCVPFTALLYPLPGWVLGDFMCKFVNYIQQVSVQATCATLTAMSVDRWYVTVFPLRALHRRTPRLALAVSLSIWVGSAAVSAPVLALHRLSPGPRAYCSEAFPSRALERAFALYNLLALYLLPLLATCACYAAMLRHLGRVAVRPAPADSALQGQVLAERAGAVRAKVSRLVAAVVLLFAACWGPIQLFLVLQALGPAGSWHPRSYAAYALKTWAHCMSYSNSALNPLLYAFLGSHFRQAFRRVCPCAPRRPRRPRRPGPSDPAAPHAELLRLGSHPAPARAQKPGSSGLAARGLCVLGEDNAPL
Gonadotropin-releasing hormone receptor (Homo sapiens), sequence (P30968 whole entry, looked up): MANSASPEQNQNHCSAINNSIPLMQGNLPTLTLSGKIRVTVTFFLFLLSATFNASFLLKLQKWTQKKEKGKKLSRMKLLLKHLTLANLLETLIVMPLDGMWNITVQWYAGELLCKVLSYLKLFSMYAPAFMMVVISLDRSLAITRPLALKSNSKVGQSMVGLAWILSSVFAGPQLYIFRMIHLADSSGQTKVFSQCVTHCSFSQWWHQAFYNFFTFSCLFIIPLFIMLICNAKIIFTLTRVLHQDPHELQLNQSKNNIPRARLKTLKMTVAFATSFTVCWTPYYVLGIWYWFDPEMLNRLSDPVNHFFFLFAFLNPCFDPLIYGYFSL
Beta-2 adrenergic receptor (Homo sapiens), sequence (P07550 whole entry, looked up): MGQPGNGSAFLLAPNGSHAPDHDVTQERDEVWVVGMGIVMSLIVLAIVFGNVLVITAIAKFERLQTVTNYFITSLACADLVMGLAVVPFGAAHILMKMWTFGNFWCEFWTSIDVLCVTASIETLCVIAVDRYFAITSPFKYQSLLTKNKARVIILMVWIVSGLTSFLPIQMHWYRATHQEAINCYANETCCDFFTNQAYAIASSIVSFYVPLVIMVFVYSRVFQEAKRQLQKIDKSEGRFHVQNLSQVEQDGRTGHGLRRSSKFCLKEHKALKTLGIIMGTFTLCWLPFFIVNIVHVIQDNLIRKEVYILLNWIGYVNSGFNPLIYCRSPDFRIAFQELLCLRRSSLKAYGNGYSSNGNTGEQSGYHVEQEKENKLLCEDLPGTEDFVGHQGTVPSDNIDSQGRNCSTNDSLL
Muscarinic acetylcholine receptor M1 (Homo sapiens), sequence (P11229 whole entry, looked up): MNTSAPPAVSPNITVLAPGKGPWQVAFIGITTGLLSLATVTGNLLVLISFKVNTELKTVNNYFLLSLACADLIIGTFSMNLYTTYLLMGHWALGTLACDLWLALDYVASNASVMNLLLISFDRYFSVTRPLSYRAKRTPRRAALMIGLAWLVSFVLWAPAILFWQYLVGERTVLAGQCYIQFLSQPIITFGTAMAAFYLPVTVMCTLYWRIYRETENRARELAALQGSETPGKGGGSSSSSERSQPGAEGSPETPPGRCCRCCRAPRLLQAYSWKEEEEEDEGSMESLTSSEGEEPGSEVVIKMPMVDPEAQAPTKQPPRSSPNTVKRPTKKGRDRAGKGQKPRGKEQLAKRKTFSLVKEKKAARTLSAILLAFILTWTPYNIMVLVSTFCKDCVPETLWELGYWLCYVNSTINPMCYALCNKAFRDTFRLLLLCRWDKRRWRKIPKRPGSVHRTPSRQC
5-hydroxytryptamine receptor 2A (Homo sapiens), sequence (P28223 whole entry, looked up): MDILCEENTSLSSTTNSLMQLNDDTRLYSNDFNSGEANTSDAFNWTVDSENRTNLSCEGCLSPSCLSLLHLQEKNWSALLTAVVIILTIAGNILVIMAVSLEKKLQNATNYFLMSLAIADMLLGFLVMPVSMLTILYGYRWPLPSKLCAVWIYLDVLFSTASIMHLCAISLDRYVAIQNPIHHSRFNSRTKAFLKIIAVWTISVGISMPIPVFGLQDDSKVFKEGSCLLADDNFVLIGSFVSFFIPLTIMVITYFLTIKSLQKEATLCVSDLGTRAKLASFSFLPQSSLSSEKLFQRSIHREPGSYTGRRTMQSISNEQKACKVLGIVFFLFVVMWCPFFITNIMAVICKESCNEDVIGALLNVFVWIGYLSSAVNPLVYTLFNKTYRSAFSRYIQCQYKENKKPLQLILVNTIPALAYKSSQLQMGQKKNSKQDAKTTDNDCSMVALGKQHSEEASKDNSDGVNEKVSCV

O=C(O)Cc1ccc2c(c1)C(=O)c1ccccc1CO2
not listed: [14] | [15] | [16] | [17] | [18] | [19] | [20]
inactive: all other assays above

CCn1cc(C(=O)O)c(=O)c2cc(F)c(N3CCNC(C)C3)c(F)c21 (centres undefined)
inactive: [3] | [4] | [14] | [6] | [7] | [11] | [12] | [13]

Oc1cccc2cc3cccc(O)c3c(O)c12
not listed: [4] | [14] | [18] | [19] | [20]
inactive: all other assays above

CCCCCCCCCCCCC
not listed: [8] | [14] | [18] | [19] | [20]
inactive: all other assays above

Nc1ccc(S(=O)(=O)O)cc1
not listed: [2] | [7] | [19] | [20]
inactive: all other assays above

O=C(c1ccc(O)cc1)c1ccc(O)cc1
not listed: [1] | [7] | [15] | [17] | [20]
inactive: all other assays above

CCCCC1=NC2(CCCC2)C(=O)N1Cc1ccc(-c2ccccc2-c2nn[nH]n2)cc1
inactive: [1] | [2] | [4] | [6] | [11] | [12] | [13]

O=C(OCc1ccccc1)C(=O)OCc1ccccc1
not listed: [3] | [5] | [6] | [8] | [11] | [16] | [18] | [20]
inactive: all other assays above

CCOC(=O)[C@H](CCc1ccccc1)N[C@@H](C)C(=O)N1Cc2cc(OC)c(OC)cc2C[C@H]1C(=O)O
not listed: [1] | [9] | [17] | [18] | [19] | [20]
inactive: all other assays above

O=C1CCCCCCCCCCOCCCCO1
not listed: [2] | [16] | [20]
inactive: all other assays above

CCC(=O)OC(=O)CC
not listed: [2] | [8] | [19] | [20]
inactive: all other assays above

CC(C)(C)NCC(O)COc1ccc(NC(=O)NC2CCCCC2)cc1 (centres undefined)
active: [11] 4.73 µM
not listed: [12] | [14] | [19] | [20]
inactive: all other assays above

CCCCCCCC1CCCC1=O (centres undefined)
not listed: [1] | [19] | [20]
inactive: all other assays above

Cc1cccc(C(=O)O)c1[N+](=O)[O-]
not listed: [19]
inactive: all other assays above

COC(=O)c1ccccc1Cl
not listed: [19]
inactive: all other assays above

CCOC(=O)COC(=O)c1ccccc1C(=O)OCC
not listed: [16] | [17] | [18] | [19]
inactive: all other assays above

COc1ccc(CCN(C)CCCC(C#N)(c2cc(OC)c(OC)c(OC)c2)C(C)C)cc1OC (centres undefined)
not listed: [8] | [9] | [12] | [16] | [18] | [19]
inactive: all other assays above
